Reference: PubChem BioAssay (NCATS)
Inconclusive results are not listed. Values without a mark were called inactive. The source made the active and inactive calls. The call rests on the fitted dose curve; in most records, active means well fitted curve in the direction sought with a large enough effect; inconclusive means small, poorly fitted or top-dose-only effect, or another doubt; inactive means no such curve, though single readings can be large; an effect the other way counts as inactive or inconclusive.

Assays:
[1] = BET inhibitor-based combinations targeting novel dependencies in MECOM-rearranged (r) AML: SET-2 cell line (AID 2202231); settings: SET-2 AML cells viability, CellTiter-Glo luminescence, 48 h; viability: hits give low values, concentration not given here; further: nearly all actives have a fitted effect of over 35% in size;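 on viability: plate controls were DMSO treated cells for no effect and wells without cells for full effect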
Outline: (§1)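 500 cells/well; 11-pt dose curve; 48 h, standard incubator; CellTiter-Glo luminescence after 15 min RT; DMSO/empty-well normalization; AUC plus Z-AUC (mean-centered within each line).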

[2] = BET inhibitor-based combinations targeting novel dependencies in MECOM-rearranged (r) AML: OCI-AML3 cell line (AID 2202232); settings: Potency: OCI-AML3 viability; further: nearly all actives have a fitted effect of over 35% in size
Outline: as §1

[3] = BET inhibitor-based combinations targeting novel dependencies in MECOM-rearranged (r) AML: MV-4-11 cell line (AID 2202233); further: nearly all actives have a fitted effect of over 45% in size
Outline: (§2)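 Cells were plated at 500 per well and exposed to each drug across an 11-point dose range for 48 hr at standard incubator conditions. Viability was read by CellTiter-Glo luminescence, and activity was expressed as AUC and per-cell-line Z-transformed AUC.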

[4] = BET inhibitor-based combinations targeting novel dependencies in MECOM-rearranged (r) AML: HNT-34 cell line (AID 2202234); further: nearly all actives have a fitted effect of over 35% in size
Outline: as §2

[5] = BET inhibitor-based combinations targeting novel dependencies in MECOM-rearranged (r) AML: UCSD-AML1 cell line (AID 2202235); further: nearly all actives have a fitted effect of over 40% in size
Outline: as §2

[6] = BET inhibitor-based combinations targeting novel dependencies in MECOM-rearranged (r) AML: AML-191 cell line (AID 2202236; further: nearly all actives have a fitted effect of over 35% in size)
Outline: as §1

[7] = BET inhibitor-based combinations targeting novel dependencies in MECOM-rearranged (r) AML: AML-194 cell line (AID 2202237; further: nearly all actives have a fitted effect of over 40% in size)
Outline: as §1
Potency means the concentration at half of the fitted maximal effect.

| Compound | Potency [1] | Potency [2] | Potency [3] | Potency [4] | Potency [5] | Potency [6] | Potency [7] | viability [1] [%] |
| --- | --- | --- | --- | --- | --- | --- | --- | --- |
| NC(=O)/C(=C/n1cnc(-c2cc(C(F)(F)F)cc(C(F)(F)F)c2)n1)c1cncnc1 | 590 nM (active) | 742 nM (active) | 186 nM (active) | 742 nM (active) | 118 nM (active) | 263 nM (active) | 166 nM (active) |  |
| COc1cc(Nc2cnc(C#N)c(O[C@H](C)CN(C)C)n2)ncc1-c1cnn(C)c1 | 3720 nM (active) | 1320 nM (active) | 742 nM (active) | 2950 nM (active) | 1860 nM (active) | 1860 nM (active) | 1480 nM (active) |  |
| Fc1cccc(-n2cnc3c(NCc4nc5c(F)c(F)ccc5[nH]4)nc(N4CCOCC4)nc32)c1 | 372 nM (active) | 742 nM (active) | 263 nM (active) | 296 nM (active) | 296 nM (active) | 166 nM (active) | 372 nM (active) |  |
| COc1ccc(S(=O)(=O)N[C@@H](CNc2nc(C)nc(N3CCC(c4ccc5c(n4)NCCC5)CC3)c2C)C(=O)O)cc1 |  | inactive | inactive | inactive | inactive | inactive | inactive | 111 |
| C=CC(=O)Nc1cccc(C)c1Nc1ncc2cc(-c3c(Cl)c(OC)cc(OC)c3Cl)ccc2n1 | 14800 nM (active) | 10500 nM (active) | 4170 nM (active) | 8330 nM (active) | 5250 nM (active) | 13200 nM (active) | 11800 nM (active) |  |
| CC1(C(=O)O)CCC2(C)CCC3(C)C(=CC(=O)C4C5(C)CCC(OC6OC(C(=O)O)C(O)C(O)C6OC6OC(C(=O)O)C(O)C(O)C6O)C(C)(C)C5CCC43C)C2C1 (configuration not stated) |  | inactive | inactive | inactive | inactive | inactive | inactive | 124 |
